APE1 inh = APE1 (human) endonuclease inhibition. recombinant APE1, TAMRA/BHQ-2 abasic DNA cleavage fluorescence. AID 2517. Potency, µM (doses to about 65.8 µM), for the others: top-dose activity change, negative = inhibition, hits mostly inhibitors. P27695. actives 0.35% (n = 350,000);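 further: plate controls were vehicle for no effect and reference inhibitor for full effect; nearly all actives have a fitted effect of over 55% in size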
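Enzyme (0.75 nM final) and test compound are incubated 15 min at room temperature before adding 50 nM quenched THF abasic-site duplex. Cleavage dequenches TAMRA, followed at 525/598 nm over three reads one minute apart.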
WRN helicase inh-1 = WRN helicase (human) inhibition. Q14191. WRN helicase unwinding, fluorescent forked duplex, kinetic. Potency, µM (doses to about 114 µM), without a hit: at the top dose activity change, negative = inhibition, actives largely listed as inhibitors. actives 0.46% (n = 360,000). AID 651768; further: on the % scale 0 is the no-effect control and ±100 the full control effect; nearly all actives have a fitted effect of over 55% in size
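Kinetic red-fluorescence monitoring (525/598 nm) tracks WRN helicase activity after 100 nM fluorophore-quencher forked duplex and 2 mM ATP are added to 20 nM enzyme pretreated 15 min at room temperature with compound.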
GCN5L2 inh = GCN5L2 (KAT2A) acetyltransferase inhibition; AID 504327; Potency, µM (titrated, usually from 58.9 µM), inactives show top-dose activity change, negative = inhibition, hits mostly inhibitors; GCN5L2 HAT assay, ThioGlo1 CoA-SH fluorescence; actives 0.21% (n = 390,000); Q92830; further: on the % scale 0 is the no-effect control and ±100 the full control effect
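Enzyme at 20nM final was mixed with library compounds for 15 min at room temperature. Peptide H3(1-25) at 75uM, acetyl-CoA at 70uM and ThioGlo1 at 50uM were then added. Plates were read immediately and after 20 min (Ex340nm/Em540nm).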
BLM helicase inh-1 = blocks DNA unwinding by human BLM helicase; Potency, µM (series often up to 56.1 µM), for inactives: top-dose activity change, negative = inhibition, hits mostly inhibitors; actives 0.2% (n = 350,000); P54132; recombinant BLM DNA unwinding, fluorescence dequenching;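 further: plate controls were vehicle for no effect and no enzyme for full effect; nearly all actives have a fitted effect of over 35% in size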
RECQ1 helicase = inhibitors of human RECQ1 DNA helicase; RECQ1 DNA unwinding, red fluorescence kinetic read; Potency, µM (highest dose often 57.3 µM), without a hit: top-dose activity, negative = inhibition, actives largely listed as inhibitors; AID 2549; P46063; actives 0.54% (n = 240,000);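 further: plate controls were vehicle for no effect and no enzyme for full effect; nearly all actives have a fitted effect of over 30% in size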
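RECQ1T1 50 nM; forked duplex (20 bp + 30-nt ss tails) 200 nM, ATP 2 mM final; pH 8.0, 2 mM MgCl2, 2.5 ug/ml poly(dI-dC); 15 min compound preincubation; discontinuous kinetic read over 2 h at RT.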
ERG-DNA inh = blocks human ERG Ets domain binding to DNA | fluorescence polarization, His-ERG Ets domain / labelled DNA | actives 0.028% (n = 370,000) | P11308 | AID 624246 | Potency, µM (doses to about 76.9 µM), for inactives: at the highest dose FP activity, negative = inhibition, most hits filed as inhibitors; active means well fitted inhibition curve with a large enough effect in the polarisation, with a control signal flat; inconclusive means small, poorly fitted or top-dose-only effect, or effect the other way, or a change in a side signal; inactive means no such curve, though single readings can be large or run the other way; the % refers to the polarisation;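 further: polarization taken with two DNA probes labelled with fluorescein and Texas red; % of control where 0% means no effect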
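His-tagged ERG Ets domain (1 uM in the protein solution; 300mM KCl, 50mM Tris-HCl, 1mM EDTA, 1mM DTT, pH 7.5) received compound, then a probe mix of 5 nM fluorescein-DNA and 100nM Texas-615-DNA. Fluorescence polarization was read for both dyes.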
WRN helicase inh-2 = confirmation of human WRN helicase inhibitors; shares compounds with WRN helicase inh-1; WRN helicase DNA unwinding, fluorescence kinetic; Potency, µM (highest dose often 57.1 µM), inactives show at the top dose activity, negative = inhibition, actives largely listed as inhibitors; actives 63% (n = 610); AID 720497; further: nearly all actives have a fitted effect of over 65% in size
TO DNA binding = counter-screen for WRN helicase inhibitors: DNA binding. AID 720499. actives 10% (n = 610). shares compounds with WRN helicase inh-1. thiazole orange DNA binding displacement, fluorescence. Potency, µM (series often up to 57.1 µM), for inactives: top-dose activity change, negative = inhibition, most hits filed as inhibitors;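 further: drop in dye fluorescence marks compound binding to DNA; on the % scale 0 is the no-effect control and ±100 the full control effect; nearly all actives have a fitted effect of over 60% in size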
BLM helicase inh-2 = blocks human BLM helicase in WRN counterscreen | shares compounds with WRN helicase inh-1 | Recombinant BLM helicase DNA unwinding, red fluorescence | Potency, µM (titrated, usually from 57.1 µM), for inactives: at the top dose activity change, negative = inhibition, usual class: inhibitors | actives 60% (n = 610) | AID 720503; further: nearly all actives have a fitted effect of over 60% in size
Active calls of the source: *; i = inactive; ? = inconclusive; . = no result given; [ ] = remark or other dose. An excerpt weighted towards active compounds, which were near 0.88% of everything screened. Unless noted, the call rests on the fitted dose curve; in most records, active means well fitted curve in the direction sought with a large enough effect; inconclusive means small, poorly fitted or top-dose-only effect, or another doubt; inactive means no such curve, though single readings can be large; an effect the other way counts as inactive or inconclusive. Potency means the concentration at half of the fitted maximal effect.

SMILES	APE1 inh	WRN helicase inh-1	GCN5L2 inh	BLM helicase inh-1	RECQ1 helicase	ERG-DNA inh	WRN helicase inh-2	TO DNA binding	BLM helicase inh-2
COC(=O)c1ccc(N)cc1O	?	-13%	-6%	0%	-11%	-3%	.	.	.
CN1CCN(c2ncc3nc(-c4cccs4)c(=O)n(-c4ccccc4)c3n2)CC1	-11%	.	-22%	2%	16%	.	.	.	.
CCOc1ccc(OCC)c(NC(=O)c2nnn(CC(=O)Nc3cc(Cl)ccc3OC)c2N)c1	.	.	0%	-4%	.	2%	.	.	.
CCOc1cc(/C=C2\C(=O)ON=C2c2ccccc2)cc(Br)c1O	-4%	?	1%	-1%	.	108%	?	-2%	?
COC(=O)C(Cc1c[nH]c2ccccc12)NC(=O)c1cc(-c2ccc(OC)c(OC)c2)oc1C (centres undefined)	-11%	89µM*	2%	-3%	-7%	10%	-25%	8%	-19%
COc1ccc(S(=O)(=O)Nc2ccc3c(c2)[C@H]2C[C@H](CC(=O)NCC4CC4)O[C@@H](CO)[C@H]2O3)cc1	.	-4%	.	.	.	.	.	.	.
O=C(OCC(=O)N1CCC(Cc2ccccc2)CC1)c1ccc(O)cc1	.	-6%	.	.	.	.	.	.	.
COc1cc2c(cc1NC(=O)CSc1nc3ccccc3[nH]1)oc1ccccc12	?	?	2%	-9%	-12%	0%	-23%	25%	?
Cc1ccc(CN(C)C(=O)CCc2nc3sc4c(c3c(=O)[nH]2)CCCC4)o1	-7%	?	-10%	-15%	.	-10%	?	-19%	?
COc1ccc(NC(=S)NC(=O)/C=C/c2ccc(F)cc2)cc1	40%	3%	1%	-3%	.	4%	.	.	.
CCCCS(=O)(=O)N1CCc2nc(-c3ccc(OC)cc3C)c3c(c2C1)CO[C@@H](c1ccccc1)C3	-6%[12.4 µM]	.	.	-5%[12.4 µM]	i[11.5 µM]	.	.	.	.
COc1cc2c(cc1OC)-c1cc(NCc3ccccn3)nc(=O)n1CC2	-1%	45µM*	-3%	0%	i	-4%	-26%	-13%	-28%
COc1cc(C=NNc2ccc(S(=O)(=O)Nc3ccccc3C(=O)O)cc2[N+](=O)[O-])ccc1O	?	79µM*	?	.	.	4%	24µM*	24µM*	27µM*
Cc1ccc(F)c(C2C3C=CCCC3(C)C(=O)N2Cc2ccccc2)c1 (centres undefined)	-10%	.	.	-12%	i	.	.	.	.
O=C1C(=Cc2ccco2)CCC1=Cc1ccco1	.	3.5µM*	.	.	.	31%	7.6µM*	2%	7.6µM*
CN(C)CCn1c(=O)n(Cc2ccco2)c(=O)c2c3c(sc21)CCCCC3	-1%	-2%	?	0%	-10%	-2%	.	.	.
COC(=O)c1cc(NC(=O)c2ccc3c(c2)NC(=O)c2ccccc2S3)cc(C(=O)OC)c1	-36%	.	-8%	?	.	-5%	14µM*	206%	1.9µM*
COC(=O)[C@@H]1CC[C@H](C)[C@@H](c2ccc(C)cc2)N1C(=O)c1ccc(/C=N\O[C@@H](C)CN2CCCc3nc(C)c(C)cc32)cc1	4%[12.4 µM]	.	.	6%[12.4 µM]	-7%[11.5 µM]	.	.	.	.
CC(C)S(=O)(=O)c1oc(-c2ccc(F)cc2)nc1S(=O)(=O)c1ccccc1	.	.	-12%	-4%	.	-2%	.	.	.
O=C1C=C(c2ccccc2)C(=O)N1Nc1ccccc1	5%	?	-10%	-4%	i	7%	-6%	-4%	-19%
COc1ccccc1NC(=O)Cc1noc(CSc2cccc[n+]2[O-])n1	1%	-4%	-4%	-3%	i	-5%	.	.	.
C=CC1=C2C=C(C3CC3)N(CCCOC(C)C)C=C2C(=O)C(C)(OC(=O)c2ccco2)C1=O (centres undefined)	-3%[12.4 µM]	.	.	-12%[12.4 µM]	12%[11.5 µM]	.	.	.	.
CC(C)(C)c1ccc(/C=N/NC(=S)Nc2cccnc2)cc1	-8%	.	-2%	-6%	i	.	.	.	.
Nc1c(C(=O)Nc2ccc(Br)cc2)sc2nc(N3CCOCC3)c3c(c12)CCCC3	.	5%	.	.	.	.	.	.	.
Nc1nnc(CC(=O)N/N=C/c2ccc(-c3cccc(C(=O)O)c3)o2)s1	-11%	?	-2%	-1%	11%	12%	?	-22%	?
SMILES	APE1 inh	WRN helicase inh-1	GCN5L2 inh	BLM helicase inh-1	RECQ1 helicase	ERG-DNA inh	WRN helicase inh-2	TO DNA binding	BLM helicase inh-2
O=S(=O)(Nc1cc(Sc2ncn[nH]2)c(O)c2ccccc12)c1ccccc1	3%	35µM*	22µM*	28µM*	-7%	4%	?	-16%	?
Cc1cc(C)c(C(=O)N2CCC(N3CCC(C(=O)NC(C)C)CC3)CC2)o1	2%	10%	-6%	0%	.	-9%	.	.	.
Cc1ccccc1N=Cc1cc2c(cc1O)OC(N)=C(C#N)C2c1ccccc1 (centres undefined)	-5%	?	-14%	-6%	-3%	1%	?	21%	?
Cc1nc2c(C(=O)NCCc3ccccc3)c[nH]n2c(=O)c1Cc1ccc(F)cc1Cl	.	.	?	-6%	.	3%	.	.	.
N=C1S/C(=C\c2ccco2)C(=O)N1c1ccc2c(c1)OCO2	?	?	-3%	?	-14%	18%	?	-30%	19µM*
N#CNC(=O)c1ccc(-n2cccc2/C=C2\NC(=O)N(CC(=O)Nc3ccc(F)cc3)C2=O)cc1	.	.	.	.	.	.	6.1µM*	9.6µM*	3.8µM*
O=C(Nc1ccc2nc(SCC(=O)N3CCCC3)sc2c1)c1ccccc1	.	.	-13%	0%	.	-3%	.	.	.
COC(=O)C(CC(=O)c1ccc(Br)cc1)n1ccnc1 (centres undefined)	2%	.	-23%	-9%	-5%	.	-15%	-11%	?
c1ccc2c(NC3CCNCC3)nc(-c3ccoc3)nc2c1	-3%	.	-13%	60%	-4%	.	.	.	.
Cc1cc(NS(=O)(=O)c2ccc(NC(=O)/C=C/c3ccc(Br)cc3)cc2)no1	17%	?	?	1%	.	3%	-27%	-14%	?
CCCC(=O)Nc1c(I)cc(I)c(C[C@H](CC)C(=O)O)c1I	.	.	1%	0%	.	.	.	.	.
CN(C)CCCNc1nc2cc(-c3ccc4c(ccn4C)c3)sc2c(=O)n1C	.	?	.	.	.	.	24µM*	24µM*	-14%

Source: PubChem
